Reference: PubChem BioAssay (NCI)
About 83,000 compounds went through this panel and 20% of them were active in at least one assay; those are over-represented in the sample as a whole.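 48-hour exposure, single concentration, 96-well plates; percent growth endpoint where 0 means no net growth. Active: below 10.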 Values without a mark were called inactive. Active and inactive are the calls of the source.

What follows are molecules tested on A549/ATCC NSCLC (assay: NCI-60 one-dose screen, 48 h (100 = growth as untreated, 0 = no growth, -100 = all killed)). Settings: 10 µM unless noted.
Description: Growth inhibition of the A549/ATCC human Non-Small Cell Lung tumor cell line is measured as a screen for anti-cancer activity. Cells are grown in 96 well plates and exposed to the test compound for 48 hours. Compounds are tested at a single concentration, which is 10^-5 M for most compounds. The reported endpoint is percent growth (GI% or GIPRCNT), where numbers from 0 - 100% represent growth inhibition, and numbers from -100% - 0 represent cell death. For example, a value of 40 represents 60% growth inhibition. A value of 0 means no net growth occurred over the course of the experiment. A value of -40 indicates 40% of cells at the beginning of the experiment died by the end of the experiment. A value of -100 means all cells are dead at the end of the experiment.
NCI-60 Human Tumor Cell Lines Screen was performed using the standard one-dose NCI protocol, which is described in more detail at https://dtp.cancer.gov/discovery_development/nci-60/default.htm.
Compounds with GIPRCNT values below 10 were considered active. Activity score was based on GIPRCNT using the following formula: […]
Score is 0 for GIPRCNT values of 100 or above, 50 for GIPRCNT values of 0, and 100 for GIPRCNT values of -100.

| Structure (SMILES) | growth |
| --- | --- |
| Cc1ccc(N2C3c4ccccc4N(S(=O)(=O)c4ccc(C)cc4)C2c2ccccc2N3S(=O)(=O)c2ccc(C)cc2)cc1 | 97.1% |
| Cc1cc2nc3c(=O)[nH]c(=O)nc-3n(CC=O)c2cc1C | 115% |
| CCOP(=O)(O)OP(=O)(O)OCC | 106% |
| O=C(C=P(c1ccccc1)(c1ccccc1)c1ccccc1)CCl | 23.1% |
| Fc1cc(-c2nnc3sc(-c4ccc(Cl)cc4)nn23)c(Cl)cc1Cl | 93.8% |
| CSC1=NC(=Nc2c(C)cccc2C)C2(CCC(C(C)(C)C)CC2)N1c1ccc(Cl)cc1 (stereo not given) | 30.5% |
| CCCCCCCCCCC(C(O)c1ccccc1)N1CCCCC1 (stereo not given) | 47.3% |
| COc1ccc(C2C3=C(COC3=O)N(CCO)c3cc(OC)c(OC)cc32)cc1 (stereo not given) | 108% |
| C=CCn1c(C)nc2cc(Nc3nc(N4CCCC4)nc4nc[nH]c34)ccc21 | 46.3% |
| O=c1c2sc3ncc(Cl)cc3c2nnn1-c1cccc(Cl)c1 | 42.5% |
| O=C(O)c1cn(-c2ccccc2)nc1-c1ccc(O)cc1 | 92.4% |
| Cc1cc(C)cc(NC(=O)Cn2nncc2CN2C(=O)CSC2=O)c1 | 102% |
| CCCc1cc2c(cc1CN(Cc1cc3c(cc1CCC)OCO3)C(=N)OCC)OCO2 | 71.8% |
| O=[N+]([O-])c1cccc(N=C(Nc2cccc([N+](=O)[O-])c2)c2ccccc2)c1 | 79.9% |
| O=C(OCc1ccc2c(Br)cc(Br)c(O)c2n1)c1cc2ccccc2[nH]1 | 14.5% |
| O=S(=O)(NCC[C@@H]1C[C@H]1c1ccc2ccccc2c1)c1ccc(C(F)(F)F)cc1 | 85.3% |
| COc1ccc(-c2oc(=O)ccc2-c2cc(OC)c(OC)c(OC)c2)cc1F | 27.8% |
| CCCCCCCCCC1=NC(C)(C)CN1C(C)(C)CO | 99.6% |
| Cc1cccc(C(=O)O)n1 | 102% |
| F | 18% [6.87 mM] |

| Structure (SMILES) | growth |
| --- | --- |
| CCCCN(CCCC)CCC(O)c1cc2ccc(C(F)(F)F)cc2c2cc(C(F)(F)F)ccc12 (stereo not given) | 64.8% |
| O=Cc1ccc2nc(C(Cl)(Cl)Cl)ccc2c1 | 108% |
| Cc1cc(C)c2c(n1)sc1c(Nc3ccc(O)cc3)ncnc12 | 26.7% |
| Clc1cn2cc(-c3ccc(Cl)c(Cl)c3Cl)nc2s1 | 103% |
| CCN(CC)c1ccc(C(=N)c2ccc(N(C)C)cc2)cc1 | 28.6% |
| NC(=O)c1noc(C(=O)c2ccccc2)c1N | 89.1% |
| C/C=C(\C)C(C(=O)NC1CCCCC1)N(C(=O)C1CCc2cc(F)ccc2O1)c1ccc([N+](=O)[O-])cc1 (stereo not given) | 79.1% |
| CCCCc1n(Cc2ccc3ccccc3n2)cc[n+]1Cc1ccc2ccccc2n1 | 44.8% |
| O=c1[nH]c2cc(Cl)c(Cl)cc2o1 | 114% |
| CC(=O)OC1Oc2cc(C)c(C)cc2-c2oc(=O)c(-c3ccc(F)cc3)cc21 (stereo not given) | 52.5% |
| CN1CCN(Cc2ccc(NC(=O)c3cncc(C#Cc4ccc(N)nc4)c3)cc2C(F)(F)F)CC1 | 16.2% |
| O=C1c2ccccc2C(=O)c2c1oc1ccc3ccccc3c21 | 60.8% |
| O=C1C2=C(C(=O)c3c(O)ccc(O)c31)N(c1ccc(N3CCOCC3)nc1)Cc1ccccc1O2 | -23.2% (active) |
| COc1ccc(C(=O)c2c(N)nc3n2CCCC3)cc1OC | 102% |
| [O-]/[N+](=C\c1ccccc1)CC1(O)CCCCC1 | 101% |
| Cc1ccc(/C=C/C(=N/N=C(N)N)c2ccccc2)cc1 | 18.7% |
| COC1CC(N)C2OC(c3ccccc3)OCC2O1 (stereo not given) | 97.9% |
| CN1CCN(Cc2ccc(NC(=O)c3cnc(F)c(C#Cc4cnc(N)c5ncccc45)c3)cc2C(F)(F)F)CC1 | 23.3% |
| COC1=CC(c2ccc[nH]2)=N/C1=C\c1[nH]c(C)c(C(=O)CCCCCCCCC(=O)O[C@H]2CC[C@H]3C4CCc5cc(O)ccc5C4CC[C@]23C)c1C (stereo not given in full) | 4.12% (active) |
| COc1cc(C2Nc3ccccc3S2)cc(CN2CCOCC2)c1O (stereo not given) | 73.6% |
